Reference: PubChem BioAssay AID2401 (Southern Research Specialized Biocontainment Screening …, 2010)
The campaign covered roughly 2,200 compounds. About 530 (24%) were called active.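 Rule for the calls: active = inhibition above a set limit at one or more concentrations of the dose series; inactive = inhibition under that limit at every dose.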 Not all results are given here. Results with a measured potency or affinity are listed apart.

Test: S. Typhimurium nonspecific reporter signal inhibition – Salmonella Typhimurium, GFP fluorescence, counter-screen for PhoP regulon inhibitor project, dose response (AID 2401);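 note: S. typhimurium with Mg-insensitive nmpC-GFP reporter grown at 10 µM Mg2+; drop in reporter fluorescence reflects general culture growth inhibition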
Conditions: 4 h; series mostly up to 150 µM

Structure (SMILES)	outcome
Cc1nn(-c2ccc(Cl)cc2)c2[nH]c(=O)c(CNCc3ccc4c(c3)OCO4)cc12	inactive
CCCSc1nc(N2CCCC2)c2c(c1C#N)CC(C)(C)OC2	inactive
O=C(CCn1nnc(-c2cccs2)n1)NCc1ccccc1Cl	inactive
Nc1scc(-c2ccncc2)c1Cl	inactive
CN(C)c1ccnc(-n2cccc2/C=N/OCc2ccccc2)c1C#N	inactive
CCOC(=O)N1CCN(C(=O)c2cn(CC(C)C)c(=O)c3c2c2ccccc2n3C)CC1	inactive
CCOC(=O)c1cn(CC)c2cc(N3CCOCC3)c(F)cc2c1=O	inactive
Cc1cc(C)c2nc(NNC(=O)c3ccc(S(=O)(=O)N4CCc5ccccc5C4)cc3)sc2c1	inactive
Cc1ccc2nc(SCCCCOc3ccccc3)[nH]c2c1	inactive
CN(c1ccccc1)S(=O)(=O)c1cc(C(=O)Nc2nc3ccccc3[nH]2)ccc1Cl	inactive
O=C(CSc1nnnn1-c1ccccc1)CC(=O)Nc1ccc(Cl)cc1	inactive
Cc1cccc(C(=O)NC(=S)Nc2ccc(N3CCOCC3)cc2)c1	inactive
CCn1cc(C(=O)O)c(=O)c2cc(F)c(N3CCN(C(=S)NC(=O)c4ccccc4Cl)CC3)cc21	inactive
CCOC(=O)CSc1n[nH]c(NC(=O)c2cccc(C)c2)n1	inactive
CCCS(=O)(=O)N1CCCC(C(=O)N2CCN(c3ccccn3)CC2)C1 (stereo unspecified)	inactive
COc1cc(NC(=O)CSc2nnnn2Cc2ccc3c(c2)OCO3)cc(OC)c1	inactive
Cc1cccc(-n2ncc3c(NCc4ccc5c(c4)OCO5)ncnc32)c1	inactive
O=C1Nc2ccccc2C(O)(C(=O)N2CCCCC2)N1c1ccccc1 (stereo unspecified)	inactive
Cc1cccnc1N(C(=O)Nc1ccccc1)C1=NCC(C)(C)S1	inactive

Structure (SMILES)	outcome
Cc1nn(-c2ncc(C(F)(F)F)cc2Cl)c(=O)n1-c1cccc(Cl)c1	inactive
CCCc1ccc(C(=O)CCC(=O)O)cc1	inactive
COc1ccc(OC)c(C(C(=O)NCc2ccco2)N(C(=O)Cn2nnc3ccccc32)C(C)C)c1 (stereo unspecified)	inactive
COc1ccc(C2C=C(c3ccc(Cl)cc3)Nc3nc(NC(C)=O)nn32)cc1 (stereo unspecified)	inactive
C=CCn1c(C)cc(C(=O)CSc2nc(N)cc(N)n2)c1C	inactive
Cc1ccc(C(C(=O)NCc2ccco2)N(CCc2ccccc2)C(=O)Cn2nnc3ccccc32)o1 (stereo unspecified)	inactive
CCn1cc(C(=O)O)c(=O)c2cc(F)c(N3CCN(S(=O)(=O)c4ccc(NC(C)=O)cc4)CC3)cc21	inactive
CCCOc1ccc(C(=O)N2CCCC2C(=O)O)cc1 (stereo unspecified)	inactive
O=C(CN1CCC(NC(=O)c2cccc(F)c2)CC1)NCc1ccccc1F	inactive
CCCOc1ccc(C(=O)CCC(=O)OCC(=O)N2CC(=O)Nc3ccccc32)cc1	inactive
COc1cccc(C2C3=C(Nc4[nH]n(-c5ccccc5)c(=O)c42)c2ccccc2C3=O)c1 (stereo unspecified)	inactive
COC(=O)c1sc2ccccc2c1-n1cccc1C(=O)C(=O)Nc1ccc(Cl)cc1	inactive
COc1cccc(-n2c(SCC(=O)Nc3ccc4c(c3)CCC4)nc3ccccc3c2=O)c1	inactive
CCOC(=O)C(NC(=O)c1cccc(Cl)c1)(OCc1ccccc1)C(F)(F)F (stereo unspecified)	inactive
COc1ccccc1CC1(C)NC(=O)N(CC(=O)N2CC(C)OC(C)C2)C1=O (stereo unspecified)	inactive
Cn1c(NCc2cccs2)nc2ccccc21	inactive
COc1ccc(OC)c(S(=O)(=O)N(C)CC(=O)N2CCc3ccccc3C2)c1	inactive
CCCC(=O)c1c[nH]c(C(=O)NCCCN2CCOCC2)c1	inactive
O=S(=O)(Nc1ccc2ccccc2c1)c1ccccc1	inactive

Structure (SMILES)	outcome
COc1ccc(N2CCN(C(=O)Nc3ccc(S(=O)(=O)N(C)C)cc3)CC2)cc1	inactive
CCc1nc2ccccc2c2nc3ccccc3n12	inactive
COC(=O)c1ccc2c(=O)n(CCN3CCOCC3)c(SCC(=O)C(C)(C)C)nc2c1	inactive
COC(=O)C1C(=O)C=C(N2CCOCC2)CC1(C)C (stereo unspecified)	inactive
CN(C)C(=O)c1cn(N(C)c2ncc(C(F)(F)F)cc2Cl)c(=O)c2ccccc12	inactive
Cc1nc2ccccc2n1CC(=O)NCc1ccccc1	inactive
CCOc1ccc(N/C=C/C(=O)c2ccc(OC)cc2)c([N+](=O)[O-])c1	inactive
O=C(/C=C/c1ccco1)NC(=S)Nc1ccc(N2CCCC2)cc1	inactive
O=C1CSC(=S)N1c1ccc(F)cc1	inactive
O=C1N=c2ccccc2=C1c1[nH]c(=S)[nH]c1O	inactive
Cc1ccccc1-n1nc(-c2ccc(N)cc2)cc1N	inactive
CC(=O)N(Cc1ccc(Cl)cc1)c1cnccn1	inactive
NCCCC[C@H]1CN=C(N)N1CCC12CC3CC(CC(C3)C1)C2	inactive
CCN(c1ccc(OCC(=O)OCC(=O)Nc2ccc(F)c(F)c2F)cc1)S(=O)(=O)c1ccccc1	inactive
COc1ccc2nc(SCC(=O)N(C)C3CCCCC3)c(C#N)cc2c1	inactive
CC1CCC(NC(=O)C2c3ccccc3C(=O)N2Cc2cccs2)CC1 (stereo unspecified)	inactive
Cc1ccc(Nc2nc(CSc3nnc(-c4ccc(F)cc4)n3C)cs2)cc1	inactive
CCOc1ccc(NC(=O)Nc2cccs2)cc1	inactive
